In PubChem BioAssay (Tox21):
Records with an inconclusive call do not appear. Active and inactive are the calls of the source. Unless noted, the call rests on the fitted dose curve; in most records, active means well fitted curve in the direction sought with a large enough effect in the repeat runs; inconclusive means weak or mixed curves; inactive means flat fitted curve, though single readings scatter.

Key:
[1] = qHTS assay to test for compound auto fluorescence at 535 nm (green) in HEK293 cells (AID 720680); conditions: green autofluorescence 485/535 nm; series mostly up to 46 µM
[2] = qHTS assay to test for compound auto fluorescence at 460 nm (blue) in HEK293 cell free culture (AID 720681); conditions: cell-free medium, autofluorescence 405/460 nm (blue); series mostly up to 46 µM
In short: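 Blue fluorescence (Ex 405/Em 460 nm, triamterene-equivalent) was read immediately after pin transfer of compound or DMSO into medium (DMEM, 10% FBS) without cells.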

[3] = qHTS assay to test for compound auto fluorescence at 535 nm (green) in HEK293 cell free culture (AID 720682); conditions: cell-free medium, green autofluorescence 485/535 nm; series mostly up to 46 µM
In short: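 Measurement is a direct plate read of green fluorescence (485 nm in, 535 nm out) after compound addition to serum-supplemented DMEM lacking cells, with fluorescein used to express intensities.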

[4] = qHTS assay to test for compound auto fluorescence at 590 nm (red) in HepG2 cell free culture (AID 720684); conditions: cell-free medium autofluorescence, red 540/590 nm; series mostly up to 46 µM
In short: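 Plate contents were MEM with 10% FBS plus test compound or DMSO, no cells. Fluorescence was recorded with 540 nm excitation and 590 nm emission.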

[5] = qHTS assay to test for compound auto fluorescence at 460 nm (blue) in HepG2 cell free culture (AID 720685); conditions: Cell-free culture medium, blue autofluorescence 405/460 nm; series mostly up to 46 µM
In short: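 Compound (23 nL) or DMSO pinned into cell-free MEM with 10% FBS; blue fluorescence read at 405/460 nm excitation/emission, expressed as auto-fluorescence equivalency to triamterene.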

[6] = qHTS assay to test for compound auto fluorescence at 535 nm (green) in HepG2 cell free culture (AID 720686); conditions: Cell-free medium, green autofluorescence 485/535 nm; series mostly up to 46 µM
[7] = qHTS assay to test for compound auto fluorescence at 460 nm (blue) in HepG2 cells (AID 720687); conditions: autofluorescence 405/460 nm, 1 h; series mostly up to 46 µM
In short: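 Blue-channel autofluorescence (Ex/Em 405/460 nm, triamterene-equivalent) was measured after 1 hr compound exposure at 37 C, 5% CO2. Cells were HepG2, plated overnight at 37 C in MEM plus 10% FBS.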

[8] = biological target: Glucocorticoid receptor (Homo sapiens) (UniProt P04150); assay: qHTS assay to identify small molecule agonists of the glucocorticoid receptor (GR) signaling pathway (AID 720691; active means well fitted activation curve with a large enough effect in the signal ratio in the repeat runs, not every such curve was filed as active; the % refers to the signal ratio); conditions: GR-bla HeLa, beta-lactamase reporter ratio, 18 h; activation: at 62.4 µM (top of the series)
Glucocorticoid receptor (Homo sapiens), sequence (P04150 whole entry, looked up): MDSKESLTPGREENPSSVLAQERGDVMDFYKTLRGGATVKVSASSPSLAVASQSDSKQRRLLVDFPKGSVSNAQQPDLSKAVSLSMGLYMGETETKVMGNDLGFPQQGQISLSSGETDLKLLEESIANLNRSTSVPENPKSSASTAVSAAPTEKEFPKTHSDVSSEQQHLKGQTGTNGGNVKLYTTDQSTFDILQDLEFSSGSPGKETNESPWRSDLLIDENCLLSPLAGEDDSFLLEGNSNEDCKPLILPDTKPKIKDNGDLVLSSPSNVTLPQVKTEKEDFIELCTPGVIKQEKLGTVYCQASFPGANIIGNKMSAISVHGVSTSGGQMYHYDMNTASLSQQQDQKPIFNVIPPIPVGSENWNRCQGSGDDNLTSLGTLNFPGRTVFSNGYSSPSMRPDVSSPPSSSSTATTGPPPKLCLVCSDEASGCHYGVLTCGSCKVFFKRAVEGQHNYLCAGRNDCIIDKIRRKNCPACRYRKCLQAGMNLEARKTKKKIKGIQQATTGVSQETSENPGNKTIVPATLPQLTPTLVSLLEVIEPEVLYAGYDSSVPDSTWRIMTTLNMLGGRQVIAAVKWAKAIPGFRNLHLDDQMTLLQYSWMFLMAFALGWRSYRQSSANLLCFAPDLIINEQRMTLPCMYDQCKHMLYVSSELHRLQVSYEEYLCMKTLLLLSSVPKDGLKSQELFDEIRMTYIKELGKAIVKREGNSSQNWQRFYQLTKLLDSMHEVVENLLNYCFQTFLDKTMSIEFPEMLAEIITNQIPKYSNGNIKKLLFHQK
In short: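 GR-bla HeLa cells (beta-lactamase reporter under glucocorticoid response element) were plated 4 h at 37 C/5% CO2, given compounds in DMSO, and incubated 18 h at 37 C. LiveBLAzer B/G FRET substrate was added for 2 h at room temperature, then fluorescence intensity read.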

[9] = biological target: Glucocorticoid receptor (Homo sapiens) (UniProt P04150); assay: qHTS assay to identify small molecule antagonists of the glucocorticoid receptor (GR) signaling pathway (AID 720692; active means well fitted inhibition curve with a large enough effect in the signal ratio in the repeat runs, not every such curve was filed as active; the % refers to the signal ratio); conditions: GR-bla HeLa, beta-lactamase FRET ratio, dexamethasone-stimulated, 18 h; series mostly up to 58.5 µM
In short: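 GR-bla HeLa cells (beta-lactamase reporter under glucocorticoid response element) were pre-plated 4 h at 37 C, treated with compounds plus 5 nM dexamethasone (final) for 18 h, then read by LiveBLAzer B/G FRET fluorescence after 2 h.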

[10] = qHTS assay to test for compound auto fluorescence at 590 nm (red) in HEK293 cell free culture (AID 720683); conditions: cell-free medium autofluorescence, Ex540/Em590 red; series mostly up to 46 µM
In short: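 Red-channel autofluorescence of compounds in culture medium (DMEM, 10% FBS), no cells, measured at 540/590 nm. Rose Bengal sodium is the reference fluorophore for equivalence.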

Measured: Potency

CCC(C)[C@H]1O[C@]2(C=C[C@@H]1C)C[C@@H]1C[C@@H](C/C=C(\C)[C@@H](O[C@H]3C[C@H](OC)[C@@H](O[C@H]4C[C@H](OC)[C@H](NC(C)=O)[C@H](C)O4)[C@H](C)O3)[C@@H](C)/C=C/C=C3\CO[C@@H]4[C@H](O)C(C)=C[C@@H](C(=O)O1)[C@]34O)O2 (stereo not given in full)
inactive: [1] | [2] | [3] | [4] | [5] | [6] | [7] | [8]

C/C(=C(\CCOC(=O)c1ccccc1)SS/C(CCOC(=O)c1ccccc1)=C(/C)N(C=O)Cc1cnc(C)nc1N)N(C=O)Cc1cnc(C)nc1N
inactive: [1] | [2] | [3] | [4] | [5] | [6] | [7] | [8] | [9]

O=P(O)(O)OC(Cn1cncn1)(Cn1cncn1)c1ccc(F)cc1F
inactive: [1] | [2] | [3] | [4] | [5] | [6] | [7] | [8] | [9]

NC(=O)OCC(O)COc1ccc(Cl)cc1 (stereo not given)
inactive: [1] | [2] | [3] | [4] | [5] | [6] | [8] | [9]

CO[C@@H]1[C@@H](O[C@@H]2O[C@H](C)[C@@H](O[C@H]3C[C@@](C)(O)[C@@H](OC(=O)CC(C)C)[C@H](C)O3)[C@H](N(C)C)[C@H]2O)[C@@H](CC=O)C[C@@H](C)C(=O)/C=C/C2OC2C[C@@H](C)OC(=O)C[C@H]1OC(C)=O (stereo not given in full)
inactive: [1] | [2] | [10] | [4] | [5] | [6] | [7]

Cc1cc(Nc2ccccc2C(=O)O)ccc1Cl
inactive: [1] | [2] | [3] | [4] | [5] | [6] | [7] | [8] | [9]

Cc1c(Cl)cccc1Nc1ncccc1C(=O)O
inactive: [1] | [2] | [10] | [4] | [5] | [6] | [7]

CC(=O)Nc1c(I)c(C(=O)N[C@H]2C(O)O[C@H](CO)[C@@H](O)[C@@H]2O)c(I)c(N(C)C(C)=O)c1I (stereo not given in full)
inactive: [1] | [2] | [3] | [5] | [6] | [7] | [8]

CCOC(=O)[C@H](CCc1ccccc1)N[C@H]1CCCN2CCC[C@@H](C(=O)O)N2C1=O
inactive: [1] | [2] | [10] | [4] | [5] | [6] | [7] | [8] | [9]

Cc1onc(-c2ccccc2)c1C(=O)N[C@@H]1C(=O)N2[C@@H]1SC(C)(C)[C@@H]2C(=O)O
inactive: [1] | [2] | [10] | [4] | [5] | [6] | [7] | [8] | [9]

CC(=O)c1ccc2c(c1)N(CCCN1CCN(CCO)CC1)c1ccccc1S2
inactive: [1] | [2] | [4] | [5] | [6] | [7] | [8] | [9]

CCCCCCCCCCCCOCCCN
inactive: [1] | [2] | [10] | [4] | [5] | [6] | [8] | [9]

C[N+](C)(CCCCCC[N+](C)(C)C1c2ccccc2-c2ccccc21)C1c2ccccc2-c2ccccc21
inactive: [1] | [2] | [10] | [4] | [5] | [6] | [7] | [8] | [9]

C=CC1=C(C)C2=CC3=NC(=C(CC(=O)[O-])C4=NC(=C(C)C4=C([O-])[O-])C=c4[n-]c(c(C)c4CC)=CC1=N2)C(CCC(=O)[O-])C3C.[Cu+2].[Na+].[Na+].[Na+] (stereo not given)
inactive: [1] | [2] | [10] | [4] | [5] | [6] | [8]

C#CCC(Cc1cnc2nc(N)nc(N)c2n1)c1ccc(C(=O)N[C@@H](CCC(=O)O)C(=O)O)cc1 (stereo not given in full)
inactive: [1] | [3] | [10] | [6] | [9]

CC(=O)Oc1cc(C)c(OC(C)=O)c2ccccc12
inactive: [2] | [10] | [4] | [5] | [6] | [7] | [8]

CNC(C)CCC=C(C)C (stereo not given)
inactive: [1] | [2] | [10] | [4] | [5] | [6] | [7]

CN[C@H]1CCc2cc(OC)c(OC)c(OC)c2-c2ccc(OC)c(=O)cc21
inactive: [1] | [2] | [10] | [4] | [5] | [6] | [7] | [8]

O=C1C(=O)c2ncccc2-c2cccnc21
inactive: [1] | [3] | [4] | [6] | [8]

CC(C)(C)NC[C@H](O)COc1ccccc1C1CCCC1
inactive: [1] | [2] | [10] | [4] | [5] | [6] | [7] | [8] | [9]
